# Inconclusive results are not listed. Active and inactive are the calls of the source. How the source made its calls, unless noted: active means hit-call score of the fitted dose curve at least 0.9, where 1 is the maximum; inconclusive means response in the unintended direction; inactive means score below 0.9.
# Legend:
# [1] = read-out: xenobiotic metabolism (CYP2C9), CYP2C9 (gene 1559); test: CLD_CYP2C9_48hr: CellzDirect (CLD) Gene Expression Assay for xenobiotic metabolism (CYP1A2) at 48 hours (AID 2283701; active means hit-call score of the fitted dose curve at least 0.9, where 1 is the maximum; inactive means score below 0.9)
# Summary of the method: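 Primary human hepatocytes (two donor preparations) dosed daily for two days with test chemicals, 0.2% DMSO vehicle; harvested at 48 h. mRNA induction quantified by qNPA chemiluminescence, fitted for gain of signal against DMSO baseline; cytotoxicity annotated from phase-contrast morphology.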
# [2] = read-out: sulfotransferase (SULT2A), SULT2A1 (gene 6822); test: CLD_SULT2A_48hr: CellzDirect (CLD) Gene Expression Assay for sulfotransferase (SULT2A) at 48 hours (AID 2283710);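 further: hits raise SULT2A1 transcript above the 0.2% DMSO vehicle baseline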
# Summary of the method: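 Primary human hepatocytes (two donor preparations) dosed daily for two days with chemicals at multiple concentrations, vehicle 0.2% DMSO; SULT2A1 mRNA induction at 48 h by quantitative nuclease protection assay, chemiluminescent read-out, fitted for gain of signal versus DMSO.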
# [3] = read-out: Broad substrate specificity ATP-binding cassette transporter ABCG2 (Homo sapiens) (UniProt Q9UNQ0); test: CLD_ABCG2_48hr: CellzDirect (CLD) Gene Expression Assay for ABC Transporter (ABCG2) at 48 hours (AID 2283704)
# Summary of the method: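 Primary human hepatocytes from two donors, dosed daily for 2 days, 0.2% DMSO vehicle, several concentrations. ABCG2 mRNA at 48 h by qNPA chemiluminescence, gain fitted versus DMSO; cytotoxicity flagged by morphology.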
# [4] = read-out: alkyl and aryl transferase (GSTA2), GSTA2 (gene 2939); test: CLD_GSTA2_24hr: CellzDirect (CLD) Gene Expression Assay for alkyl and aryl transferase (GSTA2) at 24 hours (AID 2283693)
# Summary of the method: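 Primary human hepatocytes (two donor preparations) dosed daily for two days with chemicals at multiple concentrations (vehicle 0.2% DMSO); GSTA2 mRNA at 24 h measured by qNPA chemiluminescence, gain-of-signal versus DMSO.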
# [5] = read-out: glucuronosyltransferase (UGT1A1), UGT1A1 (gene 54658); test: CLD_UGT1A1_24hr: CellzDirect (CLD) Gene Expression Assay for glucuronosyltransferase (UGT1A1) at 24 hours (AID 2283696)
# Summary of the method: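 Primary human hepatocytes from two donor preparations were dosed (0.2% DMSO vehicle) and harvested at 24 h; UGT1A1 mRNA induction was quantified by chemiluminescent qNPA, fitted as gain relative to DMSO.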
# [6] = read-out: Cytochrome P450 3A4 (Homo sapiens) (UniProt P08684); test: CLD_CYP3A4_48hr: CellzDirect (CLD) Gene Expression Assay for xenobiotic metabolism (CYP3A4) at 48 hours (AID 2283698)
# Summary of the method: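 Primary human hepatocytes from two donor preparations dosed daily for two days with multiple chemical concentrations, 0.2% DMSO vehicle. CYP3A4 mRNA at 48 h by quantitative nuclease protection assay, chemiluminescence, positive fit versus DMSO; cytotoxicity flagged morphologically.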
# [7] = read-out: Cytochrome P450 2B6 (Homo sapiens) (UniProt P20813); test: CLD_CYP2B6_48hr: CellzDirect (CLD) Gene Expression Assay for xenobiotic metabolism (CYP2B6) at 48 hours (AID 2283699);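 further: actives raise transcript level above DMSO so potency reflects induction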
# Summary of the method: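 Primary human hepatocytes dosed daily for two days over multiple concentrations, 0.2% DMSO vehicle; CYP2B6 mRNA quantified at 48 h by qNPA chemiluminescence. Induction fitted as gain of signal versus DMSO; cytotoxicity annotated by morphology.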
# [8] = read-out: xenobiotic metabolism (CYP1A2), CYP1A2 (gene 1544); test: CLD_CYP1A2_48hr: CellzDirect (CLD) Gene Expression Assay for xenobiotic metabolism (CYP1A2) at 48 hours (AID 2283703)
# Summary of the method: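 Primary human hepatocytes from two donor preparations were dosed daily for two days at multiple concentrations in 0.2% DMSO vehicle. CYP1A2 mRNA was measured at 48 hours by chemiluminescent quantitative nuclease protection assay, with gain of signal fitted versus DMSO and cytotoxicity annotated from morphology.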
# [9] = read-out: xenobiotic metabolism (CYP1A1), CYP1A1 (gene 1543); test: CLD_CYP1A1_48hr: CellzDirect (CLD) Gene Expression Assay for xenobiotic metabolism (CYP1A1) at 48 hours (AID 2283705)
# Summary of the method: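 Primary human hepatocytes from two donors dosed daily for two days at multiple concentrations, 0.2% DMSO vehicle; CYP1A1 mRNA induction at 48 h by qNPA chemiluminescence. Cytotoxicity noted by phase-contrast morphology.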
# [10] = read-out: glucuronosyltransferase (UGT1A1), UGT1A1 (gene 54658); test: CLD_UGT1A1_48hr: CellzDirect (CLD) Gene Expression Assay for glucuronosyltransferase (UGT1A1) at 48 hours (AID 2283709);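 further: actives increase expression relative to DMSO so potency refers to induction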
# Summary of the method: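 Human primary hepatocytes dosed daily for two days (0.2% DMSO vehicle), harvested at 48 h. UGT1A1 mRNA induction measured by quantitative nuclease protection assay with chemiluminescence; gain of signal versus DMSO; cytotoxicity flagged from morphology.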
# [11] = STM_H9_OrnithineISnorm_perc: Stemina devTOX quickPredict H9 human embryonic stem cell (hESC)-based Assay for Ornithine (ORN) Metabolite Biomarker, Normalized (AID 2283712; active means hit-call score of the fitted dose curve at least 0.9, where 1 is the maximum; inactive means score below 0.9;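 further: ornithine released into spent medium during last day measured by mass spectrometry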)
# Summary of the method: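 Undifferentiated pluripotent H9 hESCs were exposed to compound for 72h, with media and compound replaced every 24h. Ornithine in final 24-h conditioned media was measured by UPLC-HRMS, normalized to 13C-labeled spike-in standard and to median 0.1% DMSO control.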
# [12] = CLD_ACTIN_48hr: CellzDirect (CLD) Gene Expression Assay for Baseline Control (Actin) at 48 hours (AID 2283702)
# Summary of the method: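 Primary human hepatocytes (two donor preparations) dosed daily for two days with ToxCast chemicals at multiple concentrations versus 0.2% DMSO vehicle; harvested at 48 h. Actin mRNA measured as a background control by quantitative nuclease protection assay with chemiluminescence.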
# [13] = read-out: ABC Transporter (ABCB1), ABCB1 (gene 5243); test: CLD_ABCB1_48hr: CellzDirect (CLD) Gene Expression Assay for ABC Transporter (ABCB1) at 48 hours (AID 2283695)
# Summary of the method: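 Primary human hepatocytes from two donor preparations dosed daily on two consecutive days with 0.2% DMSO vehicle. Harvest at 48 h. ABCB1 mRNA quantified by qNPA with chemiluminescence and fitted for gain of signal versus DMSO.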
# [14] = read-out: ABC Transporter (ABCB11), ABCB11 (gene 8647); test: CLD_ABCB11_48hr: CellzDirect (CLD) Gene Expression Assay for ABC Transporter (ABCB11) at 48 hours (AID 2283697)
# Summary of the method: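 Primary human hepatocytes from two donor preparations dosed daily for two days at multiple concentrations; 0.2% DMSO vehicle. ABCB11 mRNA at 48 h by quantitative nuclease protection assay, chemiluminescence; fitted for induction versus DMSO.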
# [15] = read-out: organic anion transporter (SLCO1B1), SLCO1B1 (gene 10599); test: CLD_SLCO1B1_48hr: CellzDirect (CLD) Gene Expression Assay for organic anion transporter (SLCO1B1) at 48 hours (AID 2283707)
# Summary of the method: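 Primary human hepatocytes from two donor preparations dosed daily for two days with multiple concentrations, 0.2% DMSO vehicle. SLCO1B1 mRNA at 48 h by quantitative nuclease protection assay, chemiluminescence; gain-of-signal fitted versus DMSO.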
# [16] = read-out: Glyceraldehyde-3-phosphate dehydrogenase (Homo sapiens) (UniProt P04406); test: CLD_GAPDH_48hr: CellzDirect (CLD) Gene Expression Assay for Baseline Control (Glyceraldehyde 3-phosphate dehydrogenase) at 48 hours (AID 2283706);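 further: active means higher GAPDH mRNA than DMSO vehicle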
# Summary of the method: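 Primary human hepatocytes dosed daily for two days with fresh chemical at multiple concentrations, 0.2% DMSO vehicle; GAPDH mRNA measured at 48 h by quantitative nuclease protection assay with chemiluminescence, fitted upward relative to DMSO as background control.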
# [17] = read-out: sulfotransferase (SULT2A), SULT2A1 (gene 6822); test: CLD_SULT2A_24hr: CellzDirect (CLD) Gene Expression Assay for sulfotransferase (SULT2A) at 24 hours (AID 2283694)
# Summary of the method: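 Primary human hepatocytes from two donor preparations were dosed daily with fresh solutions, vehicle 0.2% DMSO. At 24 h, lysates went to quantitative nuclease protection (qNPA) with S1 digestion and chemiluminescent readout. Cytotoxicity was annotated from phase-contrast morphology.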
# [18] = read-out: alkyl and aryl transferase (GSTA2), GSTA2 (gene 2939); test: CLD_GSTA2_48hr: CellzDirect (CLD) Gene Expression Assay for alkyl and aryl transferase (GSTA2) at 48 hours (AID 2283708);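 further: active means mRNA induction above DMSO vehicle baseline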
# Summary of the method: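 Primary human hepatocytes dosed daily for two days (0.2% DMSO vehicle), harvested at 48 h. GSTA2 mRNA induction measured by quantitative nuclease protection assay with chemiluminescent imaging, fitted for gain of signal relative to DMSO.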
# Cytochrome P450 3A4 (Homo sapiens), sequence (P08684 whole entry, looked up): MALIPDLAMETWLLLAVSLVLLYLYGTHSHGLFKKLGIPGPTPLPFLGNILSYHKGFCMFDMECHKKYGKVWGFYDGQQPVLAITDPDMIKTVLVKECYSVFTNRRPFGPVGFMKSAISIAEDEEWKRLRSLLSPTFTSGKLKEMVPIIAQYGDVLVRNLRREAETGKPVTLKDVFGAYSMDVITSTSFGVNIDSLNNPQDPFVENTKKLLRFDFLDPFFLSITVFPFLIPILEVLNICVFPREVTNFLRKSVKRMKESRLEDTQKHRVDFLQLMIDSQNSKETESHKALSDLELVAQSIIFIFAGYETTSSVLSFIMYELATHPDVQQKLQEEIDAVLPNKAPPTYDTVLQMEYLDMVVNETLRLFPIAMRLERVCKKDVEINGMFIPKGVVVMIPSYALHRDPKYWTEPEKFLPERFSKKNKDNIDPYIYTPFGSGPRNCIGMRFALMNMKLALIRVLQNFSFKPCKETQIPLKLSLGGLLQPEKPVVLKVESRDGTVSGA
# Glyceraldehyde-3-phosphate dehydrogenase (Homo sapiens), sequence (P04406 whole entry, looked up): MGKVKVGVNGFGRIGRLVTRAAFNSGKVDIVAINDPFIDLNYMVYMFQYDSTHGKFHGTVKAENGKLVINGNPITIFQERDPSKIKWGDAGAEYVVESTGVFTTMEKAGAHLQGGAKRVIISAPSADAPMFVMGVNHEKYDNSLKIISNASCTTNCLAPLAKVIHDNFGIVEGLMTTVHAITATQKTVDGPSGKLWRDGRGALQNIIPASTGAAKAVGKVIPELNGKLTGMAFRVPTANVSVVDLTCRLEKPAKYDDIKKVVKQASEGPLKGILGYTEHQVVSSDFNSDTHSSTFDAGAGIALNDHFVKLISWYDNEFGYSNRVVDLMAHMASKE
# Broad substrate specificity ATP-binding cassette transporter ABCG2 (Homo sapiens), sequence (Q9UNQ0 whole entry, looked up): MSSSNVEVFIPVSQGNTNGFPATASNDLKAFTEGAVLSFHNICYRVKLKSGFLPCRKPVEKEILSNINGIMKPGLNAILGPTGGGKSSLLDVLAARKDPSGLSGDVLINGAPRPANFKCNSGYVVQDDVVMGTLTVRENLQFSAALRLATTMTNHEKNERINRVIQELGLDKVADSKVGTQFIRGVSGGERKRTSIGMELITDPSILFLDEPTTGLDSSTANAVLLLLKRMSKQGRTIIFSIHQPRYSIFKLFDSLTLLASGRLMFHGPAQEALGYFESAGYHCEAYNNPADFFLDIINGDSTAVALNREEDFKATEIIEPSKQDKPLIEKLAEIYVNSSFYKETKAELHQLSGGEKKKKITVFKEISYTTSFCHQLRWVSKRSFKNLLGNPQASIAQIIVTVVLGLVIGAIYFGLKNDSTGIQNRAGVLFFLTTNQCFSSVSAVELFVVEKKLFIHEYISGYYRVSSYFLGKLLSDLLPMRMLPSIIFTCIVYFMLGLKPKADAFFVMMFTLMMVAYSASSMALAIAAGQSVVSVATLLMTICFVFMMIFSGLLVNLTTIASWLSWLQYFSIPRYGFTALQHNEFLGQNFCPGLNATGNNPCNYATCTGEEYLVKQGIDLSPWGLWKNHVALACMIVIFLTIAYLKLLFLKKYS
compound,measurement,setting,value
C[N+]1(C)CCCCC1,AC50,[1],0.0004 µM (active)
same,outcome,[2],inactive
CCCOc1nn(C(=O)NS(=O)(=O)c2ccccc2C(=O)OC)c(=O)n1C,outcome,[3],inactive
CCCCOC(=O)[C@@H](C)Oc1ccc(Oc2ccc(C#N)cc2F)cc1,outcome,[2],inactive
CSc1nc(NC(C)C)nc(NC(C)C)n1,outcome,[4],inactive
same,outcome,[5],inactive
same,AC50,[6],3.24 µM (active)
same,AC50,[7],3.24 µM (active)
same,AC50,[8],1.64 µM (active)
same,AC50,[9],20 µM (active)
same,outcome,[10],inactive
same,outcome,[2],inactive
same,AC50,[11],0.22 µM (active)
C[Si](Cn1cncn1)(c1ccc(F)cc1)c1ccc(F)cc1,outcome,[4],inactive
same,outcome,[5],inactive
same,AC50,[6],0.536 µM (active)
same,AC50,[7],0.051 µM (active)
same,outcome,[12],inactive
same,AC50,[8],1.89 µM (active)
same,AC50,[9],0.727 µM (active)
same,outcome,[10],inactive
same,AC50,[11],76.6 µM (active)
CCOC(=O)COc1cc(-c2nn(C)c(OC(F)F)c2Cl)c(F)cc1Cl,outcome,[13],inactive
same,outcome,[5],inactive
same,AC50,[6],4.37 µM (active)
same,AC50,[7],13.5 µM (active)
same,outcome,[8],inactive
same,AC50,[10],6.18 µM (active)
same,outcome,[2],inactive
CCCCSP(=O)(SCCCC)SCCCC,outcome,[13],inactive
same,AC50,[5],1.9 µM (active)
same,outcome,[14],inactive
same,AC50,[6],20 µM (active)
same,AC50,[7],4.3 µM (active)
same,AC50,[8],3.04 µM (active)
same,AC50,[9],4.08 µM (active)
same,outcome,[15],inactive
same,AC50,[10],20 µM (active)
CCOC(=O)CC(SP(=O)(OC)OC)C(=O)OCC (stereo unspecified),outcome,[4],inactive
same,outcome,[5],inactive
same,outcome,[14],inactive
same,AC50,[6],20 µM (active)
same,AC50,[7],20 µM (active)
same,outcome,[8],inactive
same,outcome,[9],inactive
same,outcome,[16],inactive
same,outcome,[15],inactive
same,outcome,[10],inactive
COc1cccc(C(=O)NN(C(=O)c2cc(C)cc(C)c2)C(C)(C)C)c1C,outcome,[17],inactive
same,AC50,[5],4.26 µM (active)
same,outcome,[14],inactive
same,AC50,[6],1.42 µM (active)
same,outcome,[7],inactive
same,AC50,[8],20 µM (active)
same,AC50,[9],10.1 µM (active)
same,outcome,[15],inactive
same,outcome,[18],inactive
same,AC50,[10],8.82 µM (active)
same,outcome,[2],inactive
CCCSP(=O)(OCC)Oc1ccc(Br)cc1Cl (stereo unspecified),AC50,[5],20 µM (active)
same,outcome,[14],inactive
same,AC50,[6],7.57 µM (active)
same,AC50,[7],3.63 µM (active)
same,AC50,[8],4.26 µM (active)
same,outcome,[9],inactive
same,outcome,[15],inactive
same,AC50,[10],20 µM (active)
O=[N+]([O-])c1cc(C(F)(F)F)c(Cl)c([N+](=O)[O-])c1Nc1ncc(C(F)(F)F)cc1Cl,outcome,[6],inactive
same,outcome,[7],inactive
same,AC50,[8],0.499 µM (active)
same,AC50,[9],0.627 µM (active)
same,outcome,[18],inactive
same,AC50,[11],15.5 µM (active)
COP(=O)(OC)SCn1c(=O)oc2cc(Cl)cnc21,outcome,[4],inactive
same,outcome,[5],inactive
same,outcome,[14],inactive
same,outcome,[6],inactive
same,outcome,[12],inactive
same,outcome,[8],inactive
same,outcome,[9],inactive
same,outcome,[10],inactive

# — PubChem BioAssay (EPA / NIEHS)
